Consider nine compounds from PubChem BioAssay (NCI).

Test systems include NCI-H23 lung; NCI-H226 lung; NCI-H322M lung; HOP-62 NSCLC; NCI-H460 lung; HOP-92 NSCLC; NCI-H522 lung; A549/ATCC NSCLC; 786-0 renal; COLO 205 colon; DU-145 prostate; K-562 leukemia; MALME-3M melanoma; MDA-MB-231 breast; RXF 393 renal; SF-268 CNS; SF-295 CNS; SF-539 CNS; UACC-257 melanoma; M14 melanoma.
Holding throughout (assay): NCI-60 one-dose screen, 48 h (100 = growth as untreated, 0 = no growth, -100 = all killed)
Holding throughout (conditions): 10 µM unless noted

About 83,000 compounds went through this panel and 20% of them were active in at least one assay; those are over-represented in the sample as a whole.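 In brief: 96-well plates, 48 h treatment, single concentration, percent growth endpoint.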 A number with no mark means an inactive call. Active and inactive are the calls of the source. The calls were made as follows: active = growth percent below 10; inactive = the rest.

As for `NNC(=O)c1ccccc1N`, the growth is 101% in the assay on NCI-H23 lung; 114% with NCI-H226 lung; 118% in the assay on NCI-H322M lung; 90.6% in the assay on HOP-62 NSCLC; 118% with NCI-H460 lung; 86.4% with HOP-92 NSCLC. In addition, the growth in the assay on NCI-H522 lung was 130%; in the assay on A549/ATCC NSCLC it was 120%; with 786-0 renal it was 96.9%; in the assay on COLO 205 colon, 133%; in the assay on DU-145 prostate it was 120%; with K-562 leukemia, 118%. For the same compound, the growth was 110% with MALME-3M melanoma; 113% in the assay with MDA-MB-231 breast; 40.6% with RXF 393 renal; 114% in the assay on SF-268 CNS; 110% in the assay with SF-295 CNS; 112% with SF-539 CNS. In addition, the growth in the assay on UACC-257 melanoma was 93.9%; in the assay on M14 melanoma it was 106%.
For the compound `O=C1C=C[C@H](O)[C@@]2(CO)O[C@@H]12`, the growth in the assay with NCI-H23 lung is 93.1%; in the assay on NCI-H226 lung, 71.3%; with NCI-H322M lung, 114%; in the assay with HOP-62 NSCLC, 126%; in the assay with NCI-H460 lung, 121%; in the assay with HOP-92 NSCLC, 64.6%. In addition, the growth with NCI-H522 lung is -60.6% (active); in the assay with A549/ATCC NSCLC it was 144%; in the assay on 786-0 renal it was 102%; with COLO 205 colon, 3.59% (active); with DU-145 prostate it was 95.6%; in the assay on K-562 leukemia, 4.07% (active). Further, the growth was 77.7% with MALME-3M melanoma; 105% in the assay with MDA-MB-231 breast; 23.1% in the assay on RXF 393 renal; 100% in the assay with SF-268 CNS; 109% with SF-295 CNS; 70.1% with SF-539 CNS. The growth with UACC-257 melanoma is 108%.
With `O=C(O)CSCC(=O)Nc1cc(C(F)(F)F)ccc1Cl`, the growth in the assay on NCI-H23 lung was 111%; in the assay on NCI-H226 lung, 109%; with NCI-H322M lung it was 103%; with HOP-62 NSCLC, 105%; in the assay on NCI-H460 lung, 134%; with HOP-92 NSCLC, 104%. The growth in the assay with NCI-H522 lung is 99.9%; in the assay on A549/ATCC NSCLC, 106%; in the assay on 786-0 renal, 107%; in the assay with COLO 205 colon, 121%; in the assay on DU-145 prostate, 128%; with K-562 leukemia it was 102%. In addition, the growth in the assay with MALME-3M melanoma was 105%; in the assay on MDA-MB-231 breast, 112%; in the assay on RXF 393 renal it was 128%; with SF-268 CNS it was 94.5%; in the assay on SF-295 CNS, 103%; in the assay on SF-539 CNS, 101%. In the assay with UACC-257 melanoma, the growth was 103%.
With `CCCCCC#CC(=O)O`, the growth in the assay with NCI-H23 lung is 109%; in the assay on NCI-H226 lung it was 107%; with NCI-H322M lung, 98.7%; in the assay on HOP-62 NSCLC, 98.2%; with NCI-H460 lung, 110%; in the assay with HOP-92 NSCLC it was 83.6%. Moreover, the growth in the assay with NCI-H522 lung is 90.6%; in the assay with A549/ATCC NSCLC, 97%; in the assay on 786-0 renal, 99%; with COLO 205 colon, 107%; with DU-145 prostate, 132%; in the assay with K-562 leukemia it was 103%. Besides, the growth with MALME-3M melanoma was 99.9%; with MDA-MB-231 breast, 110%; with RXF 393 renal, 125%; with SF-268 CNS, 110%; in the assay with SF-295 CNS, 103%; in the assay on SF-539 CNS, 103%. Moreover, the growth with UACC-257 melanoma was 104%; with M14 melanoma, 120%.
Take `C[C@H](CCC[C@H](C)OS(=O)(=O)c1ccccc1)OS(=O)(=O)c1ccccc1`: the growth in the assay with NCI-H23 lung is 107%; with NCI-H226 lung, 90.4%; with NCI-H322M lung it was 96.7%; with HOP-62 NSCLC it was 99.9%; in the assay with NCI-H460 lung, 114%; with HOP-92 NSCLC, 131%. Further, the growth in the assay with NCI-H522 lung was 86.8%; with A549/ATCC NSCLC, 117%; in the assay with 786-0 renal, 107%; in the assay with COLO 205 colon it was 115%; with DU-145 prostate, 119%; in the assay on K-562 leukemia it was 110%. Further, the growth with MALME-3M melanoma was 96.9%; in the assay on MDA-MB-231 breast, 103%; with RXF 393 renal, 142%; with SF-268 CNS, 105%; with SF-295 CNS, 102%; with SF-539 CNS it was 91.7%. In addition, the growth in the assay on UACC-257 melanoma is 107%.
Take `CC(=O)C[n+]1ccc(C)cc1Sc1ccccc1C`: the growth in the assay on NCI-H23 lung is 91%; in the assay on NCI-H226 lung it was 107%; with NCI-H322M lung, 102%; in the assay on HOP-62 NSCLC it was 99.1%; in the assay with NCI-H460 lung it was 104%; with HOP-92 NSCLC it was 94.9%. The growth in the assay on NCI-H522 lung is 98.1%; in the assay with A549/ATCC NSCLC, 112%; in the assay with 786-0 renal, 93.5%; with COLO 205 colon, 116%; in the assay on DU-145 prostate, 98.1%; in the assay with K-562 leukemia it was 102%. Further, the growth is 102% with MALME-3M melanoma; 89.3% in the assay on MDA-MB-231 breast; 134% with RXF 393 renal; 93% with SF-268 CNS; 96.8% with SF-295 CNS; 88.5% in the assay with SF-539 CNS. Moreover, in the assay with UACC-257 melanoma, the growth is 97.8%.
`COc1cc(C(=O)NC(=S)NCc2ccncc2)cc(OC)c1OC`: the growth is 91.8% in the assay on NCI-H23 lung; 86.4% with NCI-H226 lung; 89.5% with NCI-H322M lung; 107% in the assay on HOP-62 NSCLC; 110% in the assay with NCI-H460 lung; 89.2% with HOP-92 NSCLC. Also, the growth is 56.7% in the assay with NCI-H522 lung; 99% with A549/ATCC NSCLC; 97.5% in the assay with 786-0 renal; 95.3% with COLO 205 colon; 103% with DU-145 prostate; 86.2% in the assay with K-562 leukemia. Further, the growth in the assay on MALME-3M melanoma is 104%; with MDA-MB-231 breast, 114%; in the assay with RXF 393 renal it was 95.8%; in the assay with SF-268 CNS it was 102%; in the assay on SF-295 CNS it was 96.5%; with SF-539 CNS, 95.8%. Moreover, the results for the growth with UACC-257 melanoma and with M14 melanoma were 103% and 106%, respectively.
Regarding `Cc1ccc(C)c(CN(C)C)c1O`, the growth with NCI-H23 lung is 102%; in the assay on NCI-H226 lung it was 97.6%; in the assay with NCI-H322M lung it was 108%; in the assay on HOP-62 NSCLC, 97.4%; in the assay with NCI-H460 lung, 102%; in the assay on HOP-92 NSCLC, 88.1%. For the same compound, the growth is 111% in the assay with NCI-H522 lung; 106% in the assay on A549/ATCC NSCLC; 107% in the assay with 786-0 renal; 113% in the assay with COLO 205 colon; 108% with DU-145 prostate; 119% in the assay on K-562 leukemia. Further, the growth with MALME-3M melanoma was 94.8%; in the assay on MDA-MB-231 breast, 109%; with RXF 393 renal, 107%; in the assay on SF-268 CNS it was 104%; with SF-295 CNS it was 97.8%; in the assay with SF-539 CNS it was 96.5%. Further, the growth in the assay with UACC-257 melanoma is 105%.
Turning to `COc1cccc(C(=O)O)c1OC`, the growth in the assay on NCI-H23 lung was 109%; in the assay with NCI-H226 lung it was 89.8%; in the assay on NCI-H322M lung, 95.6%; with HOP-62 NSCLC, 89.4%; with NCI-H460 lung, 101%; in the assay with HOP-92 NSCLC it was 92.5%. Moreover, the growth in the assay with NCI-H522 lung is 87.2%; with A549/ATCC NSCLC, 98.1%; in the assay with 786-0 renal, 96%; with COLO 205 colon, 101%; with DU-145 prostate it was 111%; in the assay on K-562 leukemia, 107%. Also, the growth was 103% with MALME-3M melanoma; 99.2% in the assay with MDA-MB-231 breast; 115% with RXF 393 renal; 105% in the assay on SF-268 CNS; 87.5% in the assay on SF-295 CNS; 96.4% in the assay with SF-539 CNS. Further, in the assay on UACC-257 melanoma, the growth was 97.6%.
